Experiments:
Assay type in all cases: functional
[1] = biological target: Solute carrier family 2, facilitated glucose transporter member 1 (Homo sapiens) (UniProt P11166); experiment: ST_JUDE_LEISH: Cytotoxicity at 2uM final concentration against transgenic Leishmania Mexicana promastigotes LmGLUT1 that are glucose transport deficient and complemented with the human glucose transporter GLUT1. Activity is measured by DNA content using SYBR green in vitro
[2] = biological target: Hexose transporter 1 (Plasmodium falciparum) (UniProt O97467); experiment: ST_JUDE_LEISH: Cytotoxicity at 2uM final concentration against transgenic Leishmania Mexicana promastigotes LmPfHT that are glucose transport deficient and complemented with the Plasmodium falciparum hexose transporter. Activity is measured by DNA content using SYBR green in vitro
[3] = biological target: Glucose transporter (Leishmania mexicana) (UniProt O61059); experiment: ST_JUDE_LEISH: Cytotoxicity at 2uM final concentration against transgenic Leishmania Mexicana promastigotes LmGT2 that are glucose transport deficient and complemented with the L. Mexicana glucose transporter 2. Activity is measured by DNA content using SYBR green in vitro

Chain of Solute carrier family 2, facilitated glucose transporter member 1 (Homo sapiens) (P11166 whole entry): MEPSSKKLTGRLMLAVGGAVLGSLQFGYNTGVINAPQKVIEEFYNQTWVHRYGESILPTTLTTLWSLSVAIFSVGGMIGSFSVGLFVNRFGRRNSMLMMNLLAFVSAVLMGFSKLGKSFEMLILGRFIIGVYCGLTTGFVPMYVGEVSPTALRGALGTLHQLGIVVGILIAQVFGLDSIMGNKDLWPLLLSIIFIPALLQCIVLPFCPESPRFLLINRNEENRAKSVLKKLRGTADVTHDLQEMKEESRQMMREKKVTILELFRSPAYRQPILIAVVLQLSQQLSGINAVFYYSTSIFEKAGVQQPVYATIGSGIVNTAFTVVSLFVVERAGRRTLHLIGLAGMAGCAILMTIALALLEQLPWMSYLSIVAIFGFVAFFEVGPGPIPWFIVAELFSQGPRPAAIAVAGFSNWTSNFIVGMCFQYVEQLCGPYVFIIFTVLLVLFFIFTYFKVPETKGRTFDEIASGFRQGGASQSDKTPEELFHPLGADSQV

SMILES	inhibition [1]	inhibition [2]	inhibition [3]
Cc1ccc(NC(=O)NCCCCCN2CCC(c3c[nH]c4ccccc34)CC2)cc1I	3.96%	3.64%	3.15%
OC(CNc1ccnc(Nc2cccc(Cl)c2)n1)c1cccc(F)c1 (centres undefined)	3.71%	4.41%	-3.09%
COc1ccc(CCN(C)CCCN2CCC(NC(=O)c3cccc4c(=O)c5ccccc5sc34)CC2)cc1OC	2.6%	1.86%	5.63%
c1ccc(COc2ccc(Nc3ncnc4ccc(-c5ccc(CN6CCSCC6)o5)cc34)cc2)cc1	10.9%	7.33%	7.66%
Cc1[nH]cc(Br)c(=O)c1-c1ccc(Oc2ccccc2)cc1	2.07%	2.3%	1.32%
OCC1CCN(Cc2cccc(C#Cc3cc4ncnc(Nc5ccc(OCc6cccc(F)c6)c(Cl)c5)c4s3)n2)CC1	14.1%	8.82%	9.61%
O=C(NCc1ccc(Cl)cc1)c1ccc(C(=O)NCC2CCCN2CC2CCCCC2)cc1 (centres undefined)	2.97%	1.54%	1.14%
COc1ccc2nccc(N(C)CC3(O)CCN(CC(O)c4ccc5c(c4)NC(=O)CS5)CC3)c2n1 (centres undefined)	-0.29%	-0.78%	-0.26%
CNC(=O)c1ccccc1Nc1nc(Nc2ccc(CCN3CCN(C)CC3)cc2)ncc1Cl	74.6%	74.2%	56%
c1ccc2cc3c(NCCN4CCOCC4)ccnc3cc2c1	7.07%	6.74%	7.2%
O=C(Nc1ccccc1Cl)N(Cc1cc(Cl)cc(Cl)c1)CC(O)COc1ccc(Cl)c(F)c1 (centres undefined)	2.94%	2.72%	-2.7%
CC(C)C[C@H](Nc1ccnc(NCC2CCCCC2)n1)C(=O)NCCc1ccccc1	3.1%	0.57%	0.72%
O=C(NC1CCCCC1)C1CCCN(C(=O)c2ccc(O)c(-c3ccc(Cl)c(Cl)c3)c2)C1 (centres undefined)	0.15%	1.83%	-0.03%
COc1ccc(CCN(C)CCCOc2ccc(NC(=O)c3cccc4c(=O)c5ccccc5[nH]c34)cc2)cc1OC	5.62%	2.58%	1.73%
CCNc1cc(C(=O)N[C@@H](Cc2ccccc2)[C@H](O)CNCCc2cc(OC)cc(OC)c2)cc(N2CCCCS2(=O)=O)c1	7.06%	4.2%	10%
Cc1cc(CNCCCCCCNCc2ccc(-c3ccccc3)cc2)ccc1O	7.54%	7.79%	4.84%
CCC(C)NC(=O)Nc1ccc(-c2cccc(-c3nc4cc(C(F)(F)F)ccc4[nH]3)c2)cc1 (centres undefined)	9.64%	8.86%	4.56%

SMILES	inhibition [1]	inhibition [2]	inhibition [3]
Cc1cc(=NN=Cc2ccc(Cl)cc2)c2cc(F)ccc2[nH]1	-0.08%	0.68%	-0.34%
O=C(Nc1ccc(OC2CCN(Cc3ccsc3)C2)c(Cl)c1)c1ccsc1 (centres undefined)	2.57%	2.64%	1.08%
CCN(CC)CCCNc1ncc2c(-c3ccc(NC(=O)Nc4cc(C(F)(F)F)ccc4F)c(F)c3)nn(C)c2n1	-0.37%	-0.41%	-1.03%
COC(=O)C(C)NCC(=O)c1ccccc1 (centres undefined)	6.16%	6.12%	6.79%
Cc1cc(=NN=Cc2cccc(F)c2)c2cccc(C)c2[nH]1	2.24%	3.31%	0.78%
Fc1ccc2[nH]c(-c3ccc(-c4cccc(CN5CCN(c6ccncc6)CC5)c4)cc3)nc2c1	2.37%	1.42%	4.07%
COc1cc2nc(NCc3nc4ccccc4[nH]3)nc(N)c2cc1OC	11%	11.9%	10.3%
Cc1cccc2nc(-c3cccc(-c4ccc(NC(=O)Cc5ccon5)cc4)c3)[nH]c12	14.2%	12.3%	10.8%
CC(C)c1ccc(Nc2nc(NCCc3c[nH]cn3)nc(NCc3ccccc3)n2)cc1	1.58%	1.6%	0.61%
O=C(Nc1cccc(F)c1)N(Cc1ccc(-c2cccc(CN3CCNCC3)c2)cc1)C1CCN(Cc2ccccc2)CC1	7.44%	6.99%	6.85%
Cc1cccc2[nH]cc(C3CCN(CCC4CCN(C(=O)/C=C/c5ccc(Cl)c(Cl)c5)CC4)CC3)c12	1.19%	-2.11%	2.11%
COc1cc(F)c2ncc(F)c(CCN3C[C@H](CNCc4ccc5c(n4)NC(=O)CS5)[C@H](O)C3)c2c1	0.13%	1.28%	-0.04%
Cn1cc(CCNc2ccnc(NCCc3coc4ccccc34)n2)c2ccccc21	8.67%	6.89%	2.14%
COc1ccc(COc2cc(NCCCN)nc3ccccc23)cc1	4.66%	6.16%	4.46%
CN1CCN(CCc2ccc3nc(-c4csc(Cc5cc(Cl)ccc5OCc5ccccc5)n4)[nH]c3c2)CC1	0.84%	2.08%	-1.4%
COc1ccccc1N(C)CCNc1cc(C)nc(Nc2ccccc2)n1	11.5%	8.65%	5.05%

— ChEMBL document CHEMBL3433997, “St. Jude Leishmania screening dataset” (2016)
